Among the data in PubChem BioAssay (Tox21) are Potency values, retold here.

Records with an inconclusive call do not appear. Entries that show only a call come without a potency. Activity calls are given as the source filed them. Calls come from the whole dose curve; as a rule, active = well fitted inhibition curve with a large enough effect in the signal ratio in the repeat runs, with a control signal flat; inconclusive = weak or mixed curves, or effect the other way; inactive = flat fitted curve, though single readings scatter; the % refers to the signal ratio.

Chain of D(2) dopamine receptor (Homo sapiens) (P14416 whole entry, looked up): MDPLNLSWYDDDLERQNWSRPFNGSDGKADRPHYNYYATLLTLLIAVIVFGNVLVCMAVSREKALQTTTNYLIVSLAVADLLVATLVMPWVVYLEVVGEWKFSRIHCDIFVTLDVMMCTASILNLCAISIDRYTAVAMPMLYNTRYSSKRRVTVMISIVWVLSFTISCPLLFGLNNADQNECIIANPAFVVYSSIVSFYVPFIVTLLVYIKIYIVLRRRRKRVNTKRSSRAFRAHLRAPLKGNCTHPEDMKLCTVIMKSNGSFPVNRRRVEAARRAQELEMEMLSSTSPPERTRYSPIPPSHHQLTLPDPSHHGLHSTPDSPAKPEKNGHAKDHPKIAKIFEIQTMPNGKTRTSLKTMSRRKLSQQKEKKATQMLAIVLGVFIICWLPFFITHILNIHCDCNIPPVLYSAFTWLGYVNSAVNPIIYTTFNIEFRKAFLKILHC

The assay has as its target D(2) dopamine receptor (Homo sapiens) (UniProt P14416). As to the kind of experiment: Dopamine D2 receptor (DRD2) small molecule antagonists, cell-based qHTS assay (AID 1963595). Particulars: HEK293-DRD2 cAMP HTRF antagonist mode; series mostly up to 92.4 µM. From the text: National Center for Advancing Translational Sciences [NCATS]
Division of Preclinical Innovation [DPI]
U.S. Environmental Protection Agency [EPA]
National Institutes of Environmental Health Sciences [NIEHS]
National Toxicology Program [NTP]
U.S. Food and Drug Administration [FDA]
DRD2 is the D2 subtype of the dopamine receptor, which is coupled to Gi subtype of G protein-coupled receptor. This G protein-coupled receptor inhibits adenylyl cyclase activity. The DRD2-HEK293 cell line stably expressing D2 dopamine receptor can be used for screening agonists and antagonists of interactions between D2 and its ligands. The Hek293-DRD2 cAMP assay is based on HTRF technology. It measures changes of cAMP accumulation in response to Gi coupled GPCR activation or inhibition.
Tox21 Assay Protocol Summary:
DRD2-Hek293 cells were dispensed at 600 cells/3uL/well in 1536-well white plates using a Multidrop Dispenser. After the assay plates were incubated at a 37 C/5% CO2 incubator for 24 h, 1 uL of Ro20-1724 at final concentration of 0.1 mM was transferred to the assay plate by a Flying Reagent Dispenser. Following Ro20-1724 addition, 23 nL of compound dissolved in DMSO, positive controls or DMSO only was added to the assay plates via Wako pintool station. The assay plates were incubated at room temperature for 10 min. Next, 1 uL of mixture of NKH477 (final concentration at 200 nM) and quinpirole (final concentration at 12 nM) was added into the plates. After the assay plates were incubated at room temperature for an additional 30 min, 2.5 ul/well of cAMP-d2 and 2.5 ul/well of anti-cAMP-cryptate were added respectively into the assay plates using a Flying Reagent Dispenser. The plates were incubated at room temperature for 1 h. The fluorescence intensity in the plates was measured at 340 nm excitation and 665 & 620 nm emission by an Envision plate reader.
A general note: qHTS replaces the single test concentration by a dilution series.
With `CC(C)CCCCCCCCCCCCCCC(=O)O`, the Potency entry was “inactive”. Next, `O=C1OC2(c3cc(Br)c(O)c(Br)c3Oc3c2cc(Br)c(O)c3Br)c2c(Cl)c(Cl)c(Cl)c(Cl)c21`: “inactive”. The value for `Cn1c(=O)c2c(ncn2C)n(C)c1=O` was “inactive”; that for `CO[Si](OC)(OC)c1ccccc1` was “inactive”; that for `CNCCCC12CCC(c3ccccc31)c1ccccc12` was “inactive”. On to `C/C=C/C(=O)CCCC`, for which the Potency entry is “inactive”. Turning to `Nc1nccs1`, the Potency entry is “inactive”. Next, `S=C(NC1CCCCC1)NC1CCCCC1`: “inactive”; `CCCOC(C)=O`: “inactive”; `CCOC(=O)CC(C)=O`: “inactive”.

Consider `OC[C@H]1O[C@@H]2O[C@H]3[C@H](O)[C@@H](O)[C@@H](O[C@H]4[C@H](O)[C@@H](O)[C@@H](O[C@H]5[C@H](O)[C@@H](O)[C@@H](O[C@H]6[C@H](O)[C@@H](O)[C@@H](O[C@H]7[C@H](O)[C@@H](O)[C@@H](O[C@H]1[C@H](O)[C@H]2O)O[C@@H]7CO)O[C@@H]6CO)O[C@@H]5CO)O[C@@H]4CO)O[C@@H]3CO`, for which the Potency result was “inactive”. Next, `NS(=O)(=O)c1ccc(N2CCCCS2(=O)=O)cc1`: “inactive”; `CCC(=O)OC`: “inactive”. Consider `C=C(CC)C(=O)c1ccc(OCC(=O)O)c(Cl)c1Cl`, for which the Potency entry was “inactive”.

With `O=C(O)c1cc(C(=O)O)cc([N+](=O)[O-])c1`, the Potency result is “inactive”. Next, `CCCC(=O)OCc1ccccc1`: “inactive”; `CN1CCCC1`: “inactive”; `CC(C)(C)C1CCCCC1O` (stereo not given): “inactive”. On to `CC1=NN(c2ccc(S(=O)(=O)O)cc2)C(=O)C1`, for which the Potency result is “inactive”. The value for `CCC1CCCCC1` was “inactive”; that for `CCCCCCCCCCCCCCC(=O)O` was “inactive”. The value for `CC1CCCC(=O)C1=O` (stereo not given) was “inactive”; that for `CC1C(C)(C)C2=C(C(=O)CCC2)C1(C)C` (stereo not given) was “inactive”.

As for `CN(C)CCCNCCCN(C)C`, the Potency entry was “inactive”. The value for `C[C@@H]1O[C@@H](OC[C@H]2O[C@@H](Oc3c(-c4ccc(O)c(O)c4)oc4cc(O)cc(O)c4c3=O)[C@H](O)[C@@H](O)[C@@H]2O)[C@H](O)[C@H](O)[C@H]1O` was “inactive”; that for `CC#N` was “inactive”. Next, `CCCCC(=O)N(C)C`: “inactive”; `NC(=O)c1ccccc1N`: “inactive”; `Cc1cc(N)no1`: “inactive”. Next, `CCCCC(C)C(=O)O` (stereo not given): “inactive”; `O=[N+]([O-])c1ccc(F)cc1F`: “inactive”; `CC(O)Cn1cnc2c1c(=O)n(C)c(=O)n2C` (stereo not given): “inactive”. Consider `CC1=C(CC(=O)O)c2cc(F)ccc2/C1=C\c1ccc(S(C)=O)cc1` (stereo not given), for which the Potency result is “inactive”.

For the molecule `CC(C)(C)C(=O)C(Oc1ccc(Cl)cc1)n1ccnc1` (stereo not given), the Potency entry was “inactive”. The value for `CC(C)c1cccc(C(C)C)c1N` was “inactive”. For the molecule `O=C1OC2(c3ccc(O)cc3Oc3cc(O)ccc32)c2ccccc21`, the Potency result was “inactive”. Next, `O=C(NCC1CCCCN1)c1cc(OCC(F)(F)F)ccc1OCC(F)(F)F` (stereo not given): “inactive”; `CCC(C)c1ccccc1` (stereo not given): “inactive”.

`COC(/C=C(\C)CCC=C(C)C)OC`: the Potency entry is “inactive”. The value for `CCC(C)(O)CCC=C(C)C` (stereo not given) was “inactive”.
